Only some compounds are listed: those with a hit (about 18% of all), similar ones and a draw of the others.
Six1-Eya2 inh – inhibitors of human Six1/Eya2 interaction. Q15475+O00167. AID 651725. AlphaScreen GST-Six1/His-Eya2 binding, biochemical; hits give low values. activity change, % (concentration not given with the values). actives 0.56% (n = 360,000); in the data active means activity change below about -65%; inconclusive means mostly about -30% to -63%
Target sequence (O00167 whole entry, looked up): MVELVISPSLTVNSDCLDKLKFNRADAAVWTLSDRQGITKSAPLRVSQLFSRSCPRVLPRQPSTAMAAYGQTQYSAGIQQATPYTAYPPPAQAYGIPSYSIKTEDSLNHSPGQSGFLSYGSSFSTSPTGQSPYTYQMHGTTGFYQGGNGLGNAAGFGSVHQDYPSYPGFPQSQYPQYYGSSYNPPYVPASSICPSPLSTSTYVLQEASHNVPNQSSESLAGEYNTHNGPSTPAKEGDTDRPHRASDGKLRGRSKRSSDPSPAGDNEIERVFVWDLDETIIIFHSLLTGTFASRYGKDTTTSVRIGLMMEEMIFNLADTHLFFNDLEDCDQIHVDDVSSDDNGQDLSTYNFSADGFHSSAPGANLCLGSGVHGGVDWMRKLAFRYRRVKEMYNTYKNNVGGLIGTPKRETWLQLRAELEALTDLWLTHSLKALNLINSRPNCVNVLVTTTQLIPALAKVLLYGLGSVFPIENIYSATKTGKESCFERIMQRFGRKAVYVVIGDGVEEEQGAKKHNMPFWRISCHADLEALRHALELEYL
Target sequence (Q15475 whole entry, looked up): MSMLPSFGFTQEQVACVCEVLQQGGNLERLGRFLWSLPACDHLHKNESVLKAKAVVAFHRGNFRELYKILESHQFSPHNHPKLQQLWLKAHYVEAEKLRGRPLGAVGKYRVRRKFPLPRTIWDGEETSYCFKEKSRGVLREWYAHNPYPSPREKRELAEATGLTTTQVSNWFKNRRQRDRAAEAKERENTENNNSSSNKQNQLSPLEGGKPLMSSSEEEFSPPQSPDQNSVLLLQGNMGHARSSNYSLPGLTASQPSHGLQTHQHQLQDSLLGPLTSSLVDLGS
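Homogeneous AlphaScreen proximity assay pairing GST-Six1 with His-tagged Eya2 (added as 5X mix: 250 nM and 500 nM) in 50 mM Tris pH 8.0, 300 mM NaCl, 1 mM TCEP. Glutathione donor and nickel acceptor beads; 1 h, 37 °C, dark.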
DT40 TDP1 CPT – DT40-hTDP1 cell growth loss with CPT; actives 12% (n = 420,000); Potency, µM (top dose mostly 46.2 µM), for inactives: top-dose activity change, negative = growth inhibition, most hits filed as inhibitors; chicken DT40 Tdp1-/-;hTDP1 cells + 20 nM CPT, ATP luminescence, 48 h; further: potency means the concentration at half of the fitted maximal effect; nearly all actives have a fitted effect of over 55% in size
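Cell growth measured by CellTiter-Glo luminescence after a minimum 48 h, 37 C compound exposure with 20 nM CPT in Tdp1-knockout DT40 cells stably expressing hTDP1, seeded 400/well; qHTS titration format.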
IL1B secr inh – inflammasome signaling inhibition, IL-1 beta readout | THP-1 LPS/ATP IL-1B secretion, AlphaLISA, 16 h; hits give low values | activity change, % at 57.5 µM | actives 4.7% (n = 360,000); in the data active means activity change below about -50%; inconclusive means mostly about -30% to -49%
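THP-1 cells pretreated 1 hr with compounds (up to 57.5 uM final), then stimulated with LPS (250 ng/mL final) plus ATP (1.25 mM final); secreted IL-1B measured by AlphaLISA after 16 hr, decreased signal indicating inhibition.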
CtBP-E1A blk – inhibitors of CtBP/E1A interaction; AlphaScreen GST-E1A/His-CtBP binding, 1536-well; hits give low values; activity change, % (no concentration beside the values); actives 0.49% (n = 340,000); in the data active means activity change below about -65%; inconclusive means mostly about -30% to -63%
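GST-E1A and His-tagged CtBP (125 nM each as 5X stock) were preincubated with pin-transferred compound for 2 h at 37 °C in the dark, then glutathione donor and nickel acceptor beads were added for 1 h before AlphaScreen reading.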
TDP1 cell noCPT – qHTS for Inhibitors of human tyrosyl-DNA phosphodiesterase 1 (TDP1): qHTS in cells in absence of CPT. Potency, µM (series often up to 46.2 µM), for inactives: at the highest dose activity change, negative = growth inhibition, usual class: inhibitors. DT40 Tdp1-/- hTDP1 cells, no CPT, ATP luminescence, 48 h. actives 15% (n = 420,000). AID 686978, 2013; further: potency means the concentration at half of the fitted maximal effect; nearly all actives have a fitted effect of over 55% in size
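Readout: luminescence from CellTiter-Glo after 30 min in the dark at RT. Cells: DT40 Tdp1-/- with stable hTDP1, 400/well. Exposure: compounds alone, ≥48 hr, 37 °C.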
TDP1 inh – inhibitors of human tyrosyl-DNA phosphodiesterase TDP1; recombinant TDP1, AlphaScreen DNA substrate cleavage; Potency, µM (titrated, usually from 130 µM), inactives show at the highest dose activity change, negative = inhibition, usual class: inhibitors; actives 0.28% (n = 350,000); AID 485290; further: potency means the concentration at half of the fitted maximal effect; nearly all actives have a fitted effect of over 40% in size
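Recombinant human Tdp1 (E. coli-expressed, 1 nM final) preincubated with compounds 15 min at room temperature, then 5'-biotin/3'-phosphotyrosine-FITC DNA substrate (15 nM final) added for 5 min. AlphaScreen beads (10 ug/ml final) added 10 min; cleavage lowers signal.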
* marks the source's active call; other numbers are inactive results; ? = inconclusive; nt = not tested or not shown. Unless noted, the call rests on the fitted dose curve; in most records, active means well fitted curve in the direction sought with a large enough effect; inconclusive means small, poorly fitted or top-dose-only effect, or another doubt; inactive means no such curve, though single readings can be large; an effect the other way counts as inactive or inconclusive. On the % scale 0 is the no-effect control and ±100 the full control effect.

SMILES	Six1-Eya2 inh	DT40 TDP1 CPT	IL1B secr inh	CtBP-E1A blk	TDP1 cell noCPT	TDP1 inh
CCOC(=O)COc1ccc(CC)cc1C(=O)c1ccn2nc(-c3ccc(Cl)cc3)cc2n1	nt	21µM*	nt	nt	21µM*	3%
O=C(CN1C(=O)/C(=C/c2cccc(Cl)c2)SC1=S)NC1C=CS(=O)(=O)C1 (stereo not given)	-17	?	-63*	-8	16µM*	0%
CCCOc1ccccc1/C=C(\C#N)C(=O)Nc1cccc(C)n1	10	-5%	-2	7	-15%	nt
CC(=O)c1c(C)oc2c(Cl)cc(NS(=O)(=O)c3cc(C)c(C)cc3C)cc12	nt	-22%	nt	nt	?	nt
CCN(CC)S(=O)(=O)c1cc(NC(=O)CO/N=C(\N)c2ccccc2Cl)ccc1C	6	?	0	-2	?	1%
CCOC(=O)C(=CNc1cc(C)ccc1-n1cccc1)C(=O)OCC	4	18µM*	nt	6	16µM*	nt
CCc1ccc(NC(=O)C(CC)n2c(=O)c(-c3ccccc3NC(C)=O)nc3ccccc32)cc1 (stereo not given)	nt	23µM*	nt	nt	23µM*	6%
CCc1nnc(NC(=O)c2ccc(COc3cccc(C)c3)o2)s1	23	-1%	-6	6	-15%	nt
Cc1ccc(S(=O)(=O)c2cn(C)c3cc(N4CCCC4)c(F)cc3c2=O)c(C)c1	nt	?	nt	nt	23µM*	-2%
Cc1cccc(-c2nc(CN3CCCC(C(=O)NC4CCCCCC4)C3)c(C)o2)c1 (stereo not given)	-13	21µM*	-66*	-10	18µM*	-1%
Cc1ccc(C(=O)CSc2nc3ccccc3o2)cc1	34	2%	-54*	10	-5%	nt
CCC1CC(C)(C(=O)Nc2ccc(S(N)(=O)=O)cc2)OC1=O (stereo not given)	2	-10%	42	3	-4%	7%
CC(=O)c1ccc(NC(=O)CC2Nc3cccc4cccc(c34)NC2=O)cc1 (stereo not given)	-15	18µM*	-13	nt	16µM*	5%
COc1ccc(C(=O)Nc2nc3ccccc3[nH]2)cc1	2	16µM*	-1	18	23µM*	9%
O=C(OCC(=O)N1CCCCCC1)c1ccc(Cl)c(S(=O)(=O)N2CCCC2)c1	9	23µM*	-1	3	?	nt
COc1ccc(NCc2cc3cc4c(cc3n(CC(=O)Nc3cc(C)cc(C)c3)c2=O)OCO4)cc1	nt	nt	nt	nt	nt	3%
COc1cc(C(=O)Oc2cccc(Nc3ncnc4ccccc34)c2)cc(OC)c1OC	-13	23µM*	-95*	7	16µM*	7%
Cc1ccc(NC(=O)CSCC(=O)N(C)CCOc2ccc(Cl)cc2)cc1	-2	-27%	0	-3	-15%	5%
CCCCNc1c(-c2ccccn2)nc2nc(C)cc(C)n12	-88*	?	57	?	?	nt
CCCCNc1c(-c2ccc(-c3ccc(OC)cc3)c(OC)c2)nc2ccccn12	-7	18µM*	-75*	-10	13µM*	8%
COc1cccc(N2CCN(C(=O)c3cccn3-c3nnc(N4CCCC4)s3)CC2)c1	nt	?	nt	nt	?	5%
C=CCNC(=S)NCc1ccc(CNC(=S)NCC=C)cc1	22	0%	8	-24	-18%	-2%
CCOC(=O)C(c1ccccc1)C(Nc1cc(C(F)(F)F)cc(C(F)(F)F)c1)c1ccccn1 (stereo not given)	3	-25%	11	7	?	5%
Cc1ccccc1NC(=O)CSc1nnc(-c2ccco2)c(-c2ccco2)n1	?	?	-30	-17	?	-12%
CCc1ccc(N(CC)C(=O)c2sc3nc4n(c(=O)c3c2C)CCCC4)cc1	nt	26µM*	nt	nt	21µM*	5%
